D1 potentiator: Potentiators of Human D1 Dopamine Receptor: qHTS; HEK293 TREx D1 cells, calcium flux, dopamine EC20 potentiation; potentiation, % at 10 µM; D(1A) dopamine receptor (Homo sapiens), P21728; 360,000 tested, 0.036% active; AID 504651, 2011; in the data active means potentiation above about 30%; further: 0% is about no effect
Target sequence (P21728 whole entry, looked up): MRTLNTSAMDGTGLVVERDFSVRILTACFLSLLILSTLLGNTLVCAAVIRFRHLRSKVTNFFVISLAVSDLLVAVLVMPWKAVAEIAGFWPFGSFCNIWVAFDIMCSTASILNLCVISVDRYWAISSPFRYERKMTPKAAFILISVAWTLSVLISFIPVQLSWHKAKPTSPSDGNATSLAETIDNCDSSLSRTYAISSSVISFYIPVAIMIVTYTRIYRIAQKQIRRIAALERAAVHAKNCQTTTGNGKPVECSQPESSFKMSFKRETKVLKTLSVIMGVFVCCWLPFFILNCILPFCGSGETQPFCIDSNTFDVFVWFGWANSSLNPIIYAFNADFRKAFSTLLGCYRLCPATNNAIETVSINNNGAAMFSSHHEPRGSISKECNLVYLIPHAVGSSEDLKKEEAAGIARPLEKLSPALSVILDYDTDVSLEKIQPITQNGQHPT
D1 agonist: Allosteric Agonists of the Human D1 Dopamine Receptor: qHTS; HEK293 T-REx D1 cells, calcium flux, agonist mode; activation, % at 2 µM; 360,000 tested, 1% active; AID 504660, 2011; in the data active means activation above about 30%; further: 0% is about no effect
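Agonism was scored from calcium flux recorded over 180 s (1 read/s) after pintool compound addition, following a 10-cycle baseline. Cells were inducible force-coupled HEK293 TREx D1, plated overnight at 30 C and loaded with no-wash calcium dye.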
D3 antag: qHTS of D3 Dopamine Receptor Antagonist: qHTS | D3R cells, DiscoveRx beta-arrestin luminescence, antagonist mode; stronger effect = lower value | D(3) dopamine receptor (Homo sapiens), P35462 | max response, negative = inhibition, % | 360,000 tested, 2.5% active; in the data active means max response below about -50%; inconclusive means no clear call, values can overlap the other calls; further: on the % scale 0 is the no-effect control and ±100 the full control effect
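Cells expressing the human receptor were seeded at 1500 cells/well, incubated overnight at 37 degrees C in 5% CO2, then exposed to library compounds with dopamine controls for 90 minutes at 37 degrees C before luminescent detection.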
D1 antagonist: Antagonist of Human D 1 Dopamine Receptor: qHTS | D(1A) dopamine receptor (Homo sapiens), P21728 | HEK293 TREx D1 cells, calcium flux, dopamine EC80; stronger effect = lower value | activity change, negative = inhibition, % at 10 µM | 360,000 tested, 3.2% active | AID 504652, 2011; in the data active means activity change below about -30%; further: on the % scale 0 is the no-effect control and ±100 the full control effect
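After overnight tetracycline induction at 30 C, force-coupled D1 HEK293 cells took up a no-wash calcium dye at room temperature. Compounds were added and monitored 180 s, and the response to EC80 dopamine was then recorded.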
Chronic BCR inh: qHTS Assay to Find Inhibitors of Chronic Active B-Cell Receptor Signaling; 340,000 tested, 0.05% active; Potency, µM (doses to about 46.1 µM), without a hit: at the highest dose activity change, negative = inhibition, hits mostly inhibitors; ABC-DLBCL IkBa-CBG/CBR reporter, luminescence ratio, 4 h; active means well fitted inhibition curve with a large enough effect in the signal ratio, with a control signal flat, not every such curve was filed as active; inconclusive means small, poorly fitted or top-dose-only effect, or effect the other way, or a change in a side signal; the % refers to the signal ratio;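 further: potency means the concentration at half of the fitted maximal effect; plate controls were basal doxycycline-induced cells for no effect and cells given 10 µM MG132 for full effect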
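Doxycycline induced both beetle luciferases in TMD8 lymphoma cells; IKK-driven degradation limits the IkappaBalpha-fused green signal, while red luminescence normalises for cell number and nonspecific effects. Compounds tested up to 46 uM, 4 hrs.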
DRD3 agonist: qHTS of D3 Dopamine Receptor Agonist: qHTS. D(3) dopamine receptor (Homo sapiens), P35462. D3R DiscoveRx beta-arrestin cells, luminescence, 90 min. max activation, %. 410,000 tested, 0.58% active. AID 652048, 2013; in the data active means max activation above about 30%; further: 0% is about no effect
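Agonist mode: compounds and dopamine controls were applied to plated cells for 90 min at 37 degrees C after an overnight attachment at 1500 cells/well. Luminescent read-out followed 30 - 60 minutes at room temperature with DiscoveRx detection reagent.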
Numbers without * were called inactive; ? = inconclusive; / = no result shown. The list is not random: actives were taken first. Their share in the collection is about 6%.

SMILES	D1 potentiator	D1 agonist	D3 antag	D1 antagonist	Chronic BCR inh	DRD3 agonist
CCC(=O)N1CCCc2cc(S(=O)(=O)N3CCC(C(=O)Nc4ccc(F)c(F)c4)CC3)ccc21	-7	1	/	-32*	/	-20
C=CCn1cnnc1SCC(=O)Nc1cccnc1Cl	5	11	/	10	-10%	/
C[C@@H]1CN(C(=O)c2nc3ccc(Cl)cn3c2CN[C@H]2CCCCNC2=O)C[C@H](C)O1	-2	1	-10	12	2%	-14
CNc1ccc2ncc(-c3ccc(OC)c(OC)c3)n2n1	/	/	17	/	/	1
O=C(COC(=O)CSc1ccc(F)cc1)NCC1CCCCC1	-4	3	-18	-37*	1%	-3
CC(C)n1nc(-c2cc3cc(O)ccc3[nH]2)c2c(N)ncnc21	/	/	/	/	/	-12
CCOC(=O)c1ccccc1NC(=O)CSc1nnc(Cc2cccn2C)n1-c1ccc(C)cc1	1	2	21	17	2%	39*
O=C(O)CCCC(=O)Nc1ccc(Cl)cc1	-6	4	-16	-54*	0%	2
COc1ccc(C(F)(F)F)cc1NC(=O)c1nc2nc(C)cc(C(F)F)n2n1	1	6	20	-1	0%	6
COc1ccccc1/C=N/NC(=O)c1ccc(N(C)S(=O)(=O)c2ccccc2)cc1	2	4	-1	3	1%	-3
CCOC(=O)N1CCN(Cc2cc(Cl)c3cccnc3c2O)CC1	-2	11	-55*	3	?	-11
O=C(CN(C1CCCCC1)S(=O)(=O)c1ccc(F)cc1)NCC1CCCO1 (centres undefined)	/	/	?	/	/	-18
Cc1ccc(OCc2nnc(SCC(=O)N3c4ccccc4Sc4ccc(Cl)cc43)o2)cc1	2	1	-13	-32*	4%	-5
O=C(O)COc1ccccc1/C=N/NC(=O)CSc1nnc(SCc2cccc3ccccc23)s1	-1	35*	-5	-2	?	3
CC(C)S(=O)(=O)c1csc(C(=O)Nc2ccc(F)cc2)c1N	-18	1	-11	-56*	?	-23
CCCCC1(CC)SCC(=O)NC1=O (centres undefined)	/	/	9	/	/	6
COc1cccc(-n2c(C)nc3c(cnn3-c3ccc(C)c(C)c3)c2=O)c1	2	8	/	-48*	/	9
CC(Oc1ccccc1)C(=O)OCC(=O)Nc1sccc1C(N)=O (centres undefined)	-3	14	39	-34*	0%	12
Cc1nnc(NC(=O)c2sc3ccccc3c2Cl)s1	-2	3	-73*	-7	?	-10
O=[N+]([O-])c1ccc(C(O)C23CN4CN(CN(C4)C2)C3)cc1 (centres undefined)	1	6	-69*	-2	3%	5
CCOc1ccc(C2C=C(c3ccccc3)Nc3nnnn32)cc1 (centres undefined)	-5	4	-4	-10	8%	1
O=c1[nH]c(C(F)(F)F)nc2ccccc12	-5	2	-60*	-5	4%	-7
FC(F)(F)c1nc2ccccc2[nH]1	4	4	-8	-4	1%	0
CCn1c(O)c(N=NC(=O)CNC(=O)c2ccco2)c2ccccc21	-3	4	-2	-6	?	-3
CSc1ccc(CN2CCC2(C)C(=O)Nc2cccc(Oc3ccccc3)c2)cc1 (centres undefined)	/	/	-3	/	/	-8
SMILES	D1 potentiator	D1 agonist	D3 antag	D1 antagonist	Chronic BCR inh	DRD3 agonist
CC(=O)Nc1cccc(NC(=O)c2cc3ccccc3o2)c1	-3	3	30	-9	?	4
Cc1onc(-c2c(Cl)cccc2Cl)c1/C(N)=N/OC(=O)C(C)(C)C	-1	3	-12	7	18%	36*
OC(c1ccccc1)(c1nc(-c2ccc(Cl)cc2)cs1)C(F)(F)F (centres undefined)	/	/	-18	/	/	-2
Cc1nnc(SCc2cc(=O)[nH]c(/N=C(\N)Nc3ccccc3Sc3ccccc3)n2)s1	-1	2	-5	-11	0%	-2
CC1(C(=O)NCCC(F)(F)F)Cc2c(-c3cccc(C(N)=O)c3)ccnc2O1 (centres undefined)	/	/	-59*	/	/	-4
CSc1ccccc1C(=O)C1CCCN(Cc2cnn(-c3ccccc3)c2)C1 (centres undefined)	-2	8	-76*	2	12%	-17
O=C(/C=C/c1ccccc1)c1ccc(NC2=NCCCS2)cc1	-8	7	-1	0	?	17
CCC(=O)N1CCc2cc(S(=O)(=O)NCCC(=O)Nc3ccc(C)cc3)ccc21	0	-1	/	-9	/	1
Cc1ccc(C2=NN(C(=O)C3CCCO3)C(c3ccco3)C2)cc1 (centres undefined)	4	6	8	2	-2%	4
N#CCCn1nc(-c2ccc([N+](=O)[O-])cc2)cc1Nc1ccccc1NC(=O)C(F)(F)F	-8	31*	-5	-27	?	-9
C/C(=N\NC(=O)c1cc(-c2ccc(Br)s2)[nH]n1)c1ccncc1	-1	3	-2	0	-6%	-2
COC(=O)c1ccccc1NC(=O)NC1CCCCC1	-5	5	9	-44*	?	3
Cc1ccccc1CN1CCN(CCCc2ccccc2)C(CCO)C1 (centres undefined)	-8	12	-78*	2	-8%	-23
Cc1cc([N+](=O)[O-])cc(C)c1OCC(=O)N/N=C/c1ccc(OC(=O)c2ccccc2Br)cc1	-4	4	-11	-33*	-4%	3
CCc1nnc(SCC(=O)Nc2ccc(N3CCOCC3)cc2)o1	1	0	2	-4	?	0
Cc1ccnc2c1ccc1c(C)ccnc12	-1	1	-100*	9	?	-18
